Holding throughout (set-up): scale not given: direction of the effect not stated beside the values
In assay [1] the target is Protein translocase subunit SecA (Escherichia coli (strain K12)) (UniProt P10408). In words: Assay to Identify E. coli SecA ATPase Inhibitors. The assay is classed as functional. To be noted: 30 µM.
Assay [2] addresses T1, Ubiquitin-activating enzyme e1, putative (Leishmania donovani (strain BPK282A1)) (UniProt E9BSI1).
T1 sequence (whole entry): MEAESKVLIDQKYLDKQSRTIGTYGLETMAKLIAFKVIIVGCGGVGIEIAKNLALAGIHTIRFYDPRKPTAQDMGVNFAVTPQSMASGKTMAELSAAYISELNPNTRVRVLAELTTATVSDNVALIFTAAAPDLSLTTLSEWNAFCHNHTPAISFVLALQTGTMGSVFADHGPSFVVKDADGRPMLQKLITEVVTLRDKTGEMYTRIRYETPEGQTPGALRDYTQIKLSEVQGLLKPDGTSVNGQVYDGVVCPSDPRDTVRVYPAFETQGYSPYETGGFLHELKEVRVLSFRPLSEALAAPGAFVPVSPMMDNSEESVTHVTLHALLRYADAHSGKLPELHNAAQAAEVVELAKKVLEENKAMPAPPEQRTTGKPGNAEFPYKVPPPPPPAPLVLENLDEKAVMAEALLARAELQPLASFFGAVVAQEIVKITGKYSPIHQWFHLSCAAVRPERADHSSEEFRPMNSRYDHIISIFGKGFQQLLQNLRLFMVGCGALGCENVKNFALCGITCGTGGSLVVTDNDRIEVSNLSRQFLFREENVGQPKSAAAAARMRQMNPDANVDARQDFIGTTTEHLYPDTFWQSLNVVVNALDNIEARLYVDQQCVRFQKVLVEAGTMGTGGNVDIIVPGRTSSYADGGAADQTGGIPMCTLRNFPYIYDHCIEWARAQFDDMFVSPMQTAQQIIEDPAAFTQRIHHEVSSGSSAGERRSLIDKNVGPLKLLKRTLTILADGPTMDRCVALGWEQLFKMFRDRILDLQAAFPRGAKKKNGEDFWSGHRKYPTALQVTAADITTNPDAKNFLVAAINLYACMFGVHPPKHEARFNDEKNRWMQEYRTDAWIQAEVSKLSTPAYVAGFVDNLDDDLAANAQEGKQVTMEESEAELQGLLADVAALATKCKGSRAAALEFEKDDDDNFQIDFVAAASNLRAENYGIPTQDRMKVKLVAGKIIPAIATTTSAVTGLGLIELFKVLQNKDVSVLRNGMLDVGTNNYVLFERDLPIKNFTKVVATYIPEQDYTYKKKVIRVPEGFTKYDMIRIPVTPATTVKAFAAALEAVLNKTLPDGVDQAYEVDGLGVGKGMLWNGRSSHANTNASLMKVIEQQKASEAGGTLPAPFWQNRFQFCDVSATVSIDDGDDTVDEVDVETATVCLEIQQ
Nature of the assay: Leishmania donovani Ubiquitin Activating Enzyme (LdE1). The assay is classed as functional. The settings on record: 30 µM.

Assay [3] concerns the target AMP-activated protein kinase, AMPK (Homo sapiens) (UniProt P54646+O43741+P54619+Q9UGJ0+Q9Y478+Q13131+Q9UGI9). In words: AMP-dependent Kinase enzyme assay. An in vitro enzyme assay that detects ADP turnover that is directly proportional to AMPK activity. This uses naive AMPK that is activated during the assay with MK-8722. The assay is classed as functional. To be noted: 30 µM.

The target of assay [4] is Sialic acid-binding Ig-like lectin 9 (Homo sapiens) (UniProt Q9Y336). In words: Hs-Siglec9 ALPHAscreen SOP 20170721. The settings on record: 10 µM. In general terms: Bead proximity is the source of the signal in Alpha formats.
In the next assay the test system is Trypanosoma cruzi. Nature of the assay: Trypanosoma cruzi phosphomannomutase and mannose-1-phosphate guanylyltransferase assay. The format is functional. The settings on record: 10 µM.
The target of assay [5] is T2, Arginase-2, mitochondrial (Homo sapiens) (UniProt P78540).
T2 sequence (whole entry): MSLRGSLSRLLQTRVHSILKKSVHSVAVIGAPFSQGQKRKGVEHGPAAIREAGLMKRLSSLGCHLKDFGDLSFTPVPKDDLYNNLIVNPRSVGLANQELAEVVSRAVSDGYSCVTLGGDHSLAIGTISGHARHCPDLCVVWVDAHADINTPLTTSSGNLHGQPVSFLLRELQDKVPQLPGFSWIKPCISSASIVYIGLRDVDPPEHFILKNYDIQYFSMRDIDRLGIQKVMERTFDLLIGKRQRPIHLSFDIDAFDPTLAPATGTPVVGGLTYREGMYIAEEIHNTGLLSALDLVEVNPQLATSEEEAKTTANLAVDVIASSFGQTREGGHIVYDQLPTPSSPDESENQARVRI
Nature of the assay: in vitro enzyme assay to detect the production of urea directly proportional to the activity of Arginase II. Also: in the data most compounds retested in dose-response had high values. The format is functional. To be noted: 33.3 µM.

The target in assay [6] is T3, Proteasome subunit beta (Trypanosoma cruzi) (UniProt O96673).
T3 sequence (whole entry): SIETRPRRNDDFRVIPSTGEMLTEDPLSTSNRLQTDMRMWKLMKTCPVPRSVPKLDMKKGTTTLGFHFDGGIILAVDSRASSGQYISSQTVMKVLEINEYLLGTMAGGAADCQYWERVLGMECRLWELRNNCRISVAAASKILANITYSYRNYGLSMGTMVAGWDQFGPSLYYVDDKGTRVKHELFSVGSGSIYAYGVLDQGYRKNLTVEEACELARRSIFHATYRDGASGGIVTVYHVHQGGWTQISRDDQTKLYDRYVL
In words: Trypanosoma cruzi proteasome chymotrypsin-like activity (TcProtChymo) assay. Also: in the data most compounds retested in dose-response had high values. To be noted: 9.37 µM. The assay is classed as functional.

The next assay is filed under the species Homo sapiens. Nature of the assay: To identify inhibition of the IFN signalling (Jak-Stat) pathway via expression of an eGFP reporter gene under the control of an IFN-stimulated response element (ISRE) containing MxA promoter. The assay is classed as functional. To be noted: 30 µM. (Reporter assays use an easily measured gene product as a stand-in for the process of interest.)

In assay [7] the target is T4, Tyrosyl-tRNA synthetase, putative (Trypanosoma cruzi (strain CL Brener)) (UniProt Q4DSP6).
T4 sequence (whole entry): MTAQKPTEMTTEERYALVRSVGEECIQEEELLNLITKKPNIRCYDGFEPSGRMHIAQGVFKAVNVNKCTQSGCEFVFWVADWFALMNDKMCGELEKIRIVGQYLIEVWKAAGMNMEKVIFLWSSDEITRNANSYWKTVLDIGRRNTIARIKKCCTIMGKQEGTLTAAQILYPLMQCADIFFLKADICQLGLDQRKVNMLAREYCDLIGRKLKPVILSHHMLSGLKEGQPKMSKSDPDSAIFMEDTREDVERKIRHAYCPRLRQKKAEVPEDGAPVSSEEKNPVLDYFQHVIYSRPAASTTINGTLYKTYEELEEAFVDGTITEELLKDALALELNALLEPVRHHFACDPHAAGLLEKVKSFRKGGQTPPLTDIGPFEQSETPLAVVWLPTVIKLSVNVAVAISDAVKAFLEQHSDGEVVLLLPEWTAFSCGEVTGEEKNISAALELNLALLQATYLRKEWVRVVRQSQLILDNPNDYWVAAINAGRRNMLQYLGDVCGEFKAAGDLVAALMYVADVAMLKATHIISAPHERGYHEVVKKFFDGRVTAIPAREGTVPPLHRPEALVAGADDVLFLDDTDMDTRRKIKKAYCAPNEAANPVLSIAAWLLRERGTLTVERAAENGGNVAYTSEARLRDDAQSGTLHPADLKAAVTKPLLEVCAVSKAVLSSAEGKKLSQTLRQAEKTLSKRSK
In words: Trypanosoma cruzi tyrosyl tRNA synthetase (TcYRS) _High Tyrosine SOP. Also: in the data most compounds retested in dose-response had high values. The format is functional. The settings on record: 30 µM.

The target of assay [8] is T4, Tyrosyl-tRNA synthetase, putative (Trypanosoma cruzi (strain CL Brener)). In words: Trypanosoma cruzi tyrosyl tRNA synthetase (TcYRS) SOP. The settings on record: 30 µM. The format is functional.
Assay [9] deals with Chromo domain-containing protein 1 (Saccharomyces cerevisiae (strain ATCC 204508 / S288c) (Baker's yeast)) (UniProt P32657). In words: ScCHD-1 Enzyme Inhibition Assay. Also: in the data most compounds retested in dose-response had high values. The assay is classed as functional. The settings on record: 30 µM.

Molecules are shown by their SMILES. For some of these results: Entries with a potency or affinity are not part of this list.

Chain of Sialic acid-binding Ig-like lectin 9 (Homo sapiens) (Q9Y336 whole entry): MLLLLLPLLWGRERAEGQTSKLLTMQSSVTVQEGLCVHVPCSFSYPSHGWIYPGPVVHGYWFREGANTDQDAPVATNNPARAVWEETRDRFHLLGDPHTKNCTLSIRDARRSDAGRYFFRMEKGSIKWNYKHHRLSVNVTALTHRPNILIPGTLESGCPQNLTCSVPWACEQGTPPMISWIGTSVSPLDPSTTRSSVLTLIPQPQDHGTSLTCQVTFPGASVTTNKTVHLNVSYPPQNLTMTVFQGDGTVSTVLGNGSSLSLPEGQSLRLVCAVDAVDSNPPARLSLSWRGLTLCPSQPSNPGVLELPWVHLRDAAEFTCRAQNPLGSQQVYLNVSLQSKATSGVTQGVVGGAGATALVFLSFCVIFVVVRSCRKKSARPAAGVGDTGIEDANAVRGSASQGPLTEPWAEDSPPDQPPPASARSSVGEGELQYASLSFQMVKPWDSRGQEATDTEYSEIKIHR
Chain of Chromo domain-containing protein 1 (Saccharomyces cerevisiae (strain ATCC 204508 / S288c) (Baker's yeast)) (P32657 whole entry, the tested form may be a part): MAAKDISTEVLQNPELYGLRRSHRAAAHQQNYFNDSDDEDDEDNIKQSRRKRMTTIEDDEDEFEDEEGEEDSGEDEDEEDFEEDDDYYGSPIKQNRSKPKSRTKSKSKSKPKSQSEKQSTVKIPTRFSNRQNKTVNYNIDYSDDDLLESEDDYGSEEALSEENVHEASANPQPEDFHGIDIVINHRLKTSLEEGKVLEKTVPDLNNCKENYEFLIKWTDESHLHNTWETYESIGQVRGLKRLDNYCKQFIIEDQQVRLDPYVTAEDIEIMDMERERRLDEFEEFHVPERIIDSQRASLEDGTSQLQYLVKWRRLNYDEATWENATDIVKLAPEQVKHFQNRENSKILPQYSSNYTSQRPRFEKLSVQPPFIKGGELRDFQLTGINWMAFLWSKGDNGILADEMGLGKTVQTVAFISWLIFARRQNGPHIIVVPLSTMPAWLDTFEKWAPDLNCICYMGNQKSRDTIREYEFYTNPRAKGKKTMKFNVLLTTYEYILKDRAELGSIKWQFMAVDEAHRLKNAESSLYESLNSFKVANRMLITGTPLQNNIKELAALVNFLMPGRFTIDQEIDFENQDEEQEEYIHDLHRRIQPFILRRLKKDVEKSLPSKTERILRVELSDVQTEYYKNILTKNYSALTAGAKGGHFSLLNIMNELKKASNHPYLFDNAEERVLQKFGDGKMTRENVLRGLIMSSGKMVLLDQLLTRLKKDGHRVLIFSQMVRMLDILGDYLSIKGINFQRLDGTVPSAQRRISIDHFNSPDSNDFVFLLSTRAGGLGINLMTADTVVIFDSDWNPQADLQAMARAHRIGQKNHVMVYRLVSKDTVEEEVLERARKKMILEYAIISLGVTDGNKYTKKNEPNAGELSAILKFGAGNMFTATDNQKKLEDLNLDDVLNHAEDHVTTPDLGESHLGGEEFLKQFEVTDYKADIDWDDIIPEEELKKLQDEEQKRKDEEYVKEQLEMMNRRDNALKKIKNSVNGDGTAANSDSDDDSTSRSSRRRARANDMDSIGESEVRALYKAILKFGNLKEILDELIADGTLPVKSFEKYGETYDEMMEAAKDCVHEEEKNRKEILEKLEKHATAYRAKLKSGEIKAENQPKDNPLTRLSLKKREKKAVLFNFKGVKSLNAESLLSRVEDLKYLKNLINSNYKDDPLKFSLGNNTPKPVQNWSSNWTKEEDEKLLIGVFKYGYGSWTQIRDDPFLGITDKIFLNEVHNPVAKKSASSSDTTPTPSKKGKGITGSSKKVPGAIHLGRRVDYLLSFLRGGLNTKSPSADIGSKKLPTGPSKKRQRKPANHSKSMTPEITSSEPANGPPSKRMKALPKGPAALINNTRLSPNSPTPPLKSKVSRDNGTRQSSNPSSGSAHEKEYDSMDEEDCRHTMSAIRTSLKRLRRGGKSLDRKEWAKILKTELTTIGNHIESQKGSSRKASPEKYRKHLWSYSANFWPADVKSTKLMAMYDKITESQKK
Chain of Protein translocase subunit SecA (Escherichia coli (strain K12)) (P10408 whole entry): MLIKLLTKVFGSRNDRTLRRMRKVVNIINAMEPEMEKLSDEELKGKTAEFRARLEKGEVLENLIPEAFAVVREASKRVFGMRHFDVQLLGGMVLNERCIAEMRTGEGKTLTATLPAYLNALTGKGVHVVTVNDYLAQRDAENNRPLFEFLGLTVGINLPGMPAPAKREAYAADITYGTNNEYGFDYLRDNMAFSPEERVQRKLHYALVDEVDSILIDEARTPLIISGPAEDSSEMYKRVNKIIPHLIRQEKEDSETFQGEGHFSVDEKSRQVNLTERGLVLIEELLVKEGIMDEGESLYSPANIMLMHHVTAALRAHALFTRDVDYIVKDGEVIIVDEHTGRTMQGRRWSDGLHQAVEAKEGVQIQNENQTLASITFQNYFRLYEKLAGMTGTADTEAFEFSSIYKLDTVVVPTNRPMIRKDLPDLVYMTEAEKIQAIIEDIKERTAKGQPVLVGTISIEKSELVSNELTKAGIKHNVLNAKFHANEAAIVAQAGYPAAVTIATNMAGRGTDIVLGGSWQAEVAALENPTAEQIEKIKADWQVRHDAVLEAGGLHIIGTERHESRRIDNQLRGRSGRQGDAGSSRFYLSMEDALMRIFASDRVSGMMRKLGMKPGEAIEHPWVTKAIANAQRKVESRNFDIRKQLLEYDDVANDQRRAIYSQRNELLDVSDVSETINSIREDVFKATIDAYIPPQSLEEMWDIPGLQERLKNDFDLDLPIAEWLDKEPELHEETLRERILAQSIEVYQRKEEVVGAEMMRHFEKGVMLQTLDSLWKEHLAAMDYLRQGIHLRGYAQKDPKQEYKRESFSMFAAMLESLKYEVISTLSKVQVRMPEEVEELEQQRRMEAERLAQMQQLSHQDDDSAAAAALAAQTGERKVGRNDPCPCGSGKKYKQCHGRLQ

With `CCc1nc(C)c([C@H]2CN(C)C[C@@H]2C(=O)NCCc2cnccn2)[nH]1`, the Percent Effect is -4.56% in assay [1]; 8.11% in assay [2]; 3.09% in assay [3]; 6.61% in [4]; 1.54% with Trypanosoma cruzi; 2.86% in assay [5]. Besides, the Percent Effect in assay [6] was 6.72%; in the assay filed under Homo sapiens, 3.41%; in assay [7], 10.1%; in [8], 17.1%; in assay [9], -3.65%.

As to `O=C(CCn1cccn1)N1CCN(CC(F)F)CC1`, the Percent Effect in assay [1] was -2.93%; in assay [2] it was 16.2%; in [3], -2.79%; in assay [4], -4.78%; in the assay with Trypanosoma cruzi, -0.836%; in assay [5], 0.554%. The Percent Effect is 4.13% in assay [6]; 14.6% in the assay listed under Homo sapiens; 9.9% in assay [7]; 25.6% in [8]; -5.97% in assay [9].

Turning to `CC(C)[C@H](NC(=O)NC1CCS(=O)(=O)C1)C(=O)NCc1ccccc1Cl` (stereo partly drawn), the Percent Effect in [1] was -0.711%; in assay [2], -6.67%; in assay [3], 4.79%; in assay [4], 4.22%; with Trypanosoma cruzi, -6.88%; in [5] it was -4.05%. Further, the Percent Effect was 3.51% in assay [6]; -4.73% in the assay listed under Homo sapiens; -5.29% in [7]; -2.56% in assay [8]; 1.25% in assay [9].

Turning to `Cn1ccnc1CNC(=O)N(CCCO)C1CCCc2ccccc21` (stereo not drawn), the Percent Effect in assay [1] was -2.21%; in [2], 5.26%; in assay [3] it was -1.41%; in assay [4] it was -4.25%; in the assay on Trypanosoma cruzi, 2.43%; in [5] it was -3.55%. Also, the Percent Effect is -3.36% in assay [6]; 8.36% in the assay filed under Homo sapiens; 2.13% in [7]; 10.4% in [8]; -9.5% in assay [9].

For the molecule `Cn1cc(-c2csc(N3CCOCC3)n2)cn1`, the Percent Effect in [1] is -3.35%; in [2] it was 1.39%; in assay [3] it was -45.6%; in [4], -2.23%; in the assay on Trypanosoma cruzi, 1.26%; in assay [5], 2.21%. The Percent Effect in assay [6] was 0.702%; in the assay listed under Homo sapiens it was 1.08%; in [7], 15.8%; in assay [8], 28.2%; in assay [9] it was -0.624%.

Turning to `CC(C)n1ccnc1C1CCN(Cc2ccc(Cl)c(F)c2)CC1`, the Percent Effect is -4.75% in assay [1]; 5.2% in assay [2]; 1.93% in assay [3]; 15.3% in [4]; 0.885% in the assay on Trypanosoma cruzi; -4.14% in assay [5]. In addition, the Percent Effect in assay [6] was determined as 12.5%; in the assay listed under Homo sapiens it was 18.3%; in [7], 6.45%; in assay [8] it was 8.64%; in assay [9], 0.763%.

Take `COc1cccc(CNC(=O)N2CCN(Cc3cc(C)on3)CC2)c1`: the Percent Effect in assay [1] is -1.41%; in assay [2], 15.2%; in assay [3], -1.11%; in assay [4] it was -7.32%; in the assay with Trypanosoma cruzi, -6.33%; in [5] it was 0.38%. For the same molecule, the Percent Effect in [6] was 1.39%; in the assay filed under Homo sapiens it was 25.8%; in [7] it was 5.42%; in assay [8] it was 11.4%; in assay [9], -5.16%.

As to `Cc1cc(CNC2CCCN(c3cccnn3)C2)no1` (stereo not drawn), the Percent Effect in assay [1] was -0.548%; in assay [2] it was -2.6%; in assay [3], -12.2%; in assay [4], 5.49%; with Trypanosoma cruzi, 0.885%; in [5], -5.52%. Moreover, the Percent Effect in [6] was 15.5%; in the assay listed under Homo sapiens it was 18.9%; in assay [7], 5.38%; in assay [8], 13.6%; in [9], -2.81%.

For the origin of these results see ChEMBL document CHEMBL3988442, “University of Dundee, Small-Polar-MMV Screening Library” (2021).
